Test results published in PubChem BioAssay AID1159580 (chemical genetic matrix, 2015).
The whole screen tested about 5,500 compounds, of which about 2,000 (36%) were called active. Inconclusive results (about 18%) are left out. Rule as the data show it: active = normalized growth mostly below about 0.91 (no sharp cut-off); inconclusive = no clear call, values can overlap the other calls; inactive = mostly above about 0.92. This is one part of the list.

Test: chemical genetic growth profiling, strain panel (AID 1159580);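 also: tested at 20 µM; growth read once vehicle control cultures reached saturation at 30 °C; 1 = growth at the plate median or of vehicle wells; lower values mean less growth of the strain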
Settings: S. cerevisiae deletion strains, growth OD

Measured: normalized growth

O=C(Cc1ccccc1)NO
inactive: locus YAL021C, strain ccr4, stronger effect = lower value 0.981 | locus YAL026C, strain drs2, stronger effect = lower value 0.983 | locus YAL030W, strain snc1, stronger effect = lower value 0.995 | locus YBL061C, strain skt5, stronger effect = lower value 0.957 | locus YBR009C, strain hhf1, stronger effect = lower value 0.993 | locus YBR023C, strain chs3, stronger effect = lower value 0.978 | locus YBR171W, strain sec66, stronger effect = lower value 0.96 | locus YBR231C, strain swc5, stronger effect = lower value 0.974 | locus YBR279W, strain paf1, stronger effect = lower value 0.976 | locus YCL011C, strain gbp2, stronger effect = lower value 0.978 | locus YCL016C, strain dcc1, stronger effect = lower value 0.96 | locus YCL061C, strain MRC1, stronger effect = lower value 0.975 | locus YCL069W, strain vba3, stronger effect = lower value 0.979 | locus YCR088W, strain abp1, stronger effect = lower value 0.978 | locus YDL005C, strain med2, stronger effect = lower value 0.956 | locus YDL040C, strain nat1, stronger effect = lower value 0.975 | locus YDR001C, strain nth1, stronger effect = lower value 0.972 | locus YDR069C, strain doa4, stronger effect = lower value 0.953 | locus YDR137W, strain rgp1, stronger effect = lower value 0.976 | locus YDR159W, strain sac3, stronger effect = lower value 0.964 | locus YDR195W, strain ref2 0.953 | locus YDR297W, strain sur2, stronger effect = lower value 0.987 | locus YDR334W, strain swr1, stronger effect = lower value 1.01 | locus YDR335W, strain msn5, stronger effect = lower value 0.982 | locus YDR392W, strain spt3, stronger effect = lower value 0.993 | locus YEL003W, strain gim4, stronger effect = lower value 0.974 | locus YEL037C, strain rad23, stronger effect = lower value 0.962 | locus YEL061C, strain CIN8 (second series), stronger effect = lower value 0.989 | locus YER015W, strain faa2, stronger effect = lower value 0.98 | locus YER016W, strain bim1, stronger effect = lower value 0.982 | locus YER111C, strain swi4, stronger effect = lower value 0.985 | locus YER155C, strain BEM2 (second series), stronger effect = lower value 0.925 | locus YFR010W, strain ubp6, stronger effect = lower value 0.983 | locus YGL167C, strain pmr1, stronger effect = lower value 0.969 | locus YGL173C, strain kem1, stronger effect = lower value 0.979 | locus YGL227W, strain vid30, stronger effect = lower value 0.961 | locus YGL240W, strain doc1, stronger effect = lower value 0.995 | locus YGL253W, strain hxk2, stronger effect = lower value 0.962 | locus YHR013C, strain ard1, stronger effect = lower value 0.944 | locus YHR027C, strain rpn1, stronger effect = lower value 0.974 | locus YHR142W, strain chs7, stronger effect = lower value 0.917 | locus YJL092W, strain hpr5, stronger effect = lower value 0.99 | locus YJL095W, strain BCK1 (second series), stronger effect = lower value 0.96 | locus YJL115W, strain asf1, stronger effect = lower value 0.961 | locus YJL129C, strain trk1, stronger effect = lower value 0.954 | locus YJL154C, strain vps35, stronger effect = lower value 0.989 | locus YJL164C, strain tpk1, stronger effect = lower value 0.977 | locus YJL166W, strain qcr8, stronger effect = lower value 0.966 | locus YKL160W, strain elf1, stronger effect = lower value 0.944 | locus YKR026C, strain gcn3, stronger effect = lower value 0.973 | locus YKR091W, strain srl3, stronger effect = lower value 0.973 | locus YLL001W, strain dnm1, stronger effect = lower value 0.98 | locus YLL026W, stronger effect = lower value 0.97 | locus YLL041C, strain sdh2, stronger effect = lower value 0.976 | locus YLR027C, strain aat2, stronger effect = lower value 0.973 | locus YLR221C, strain rsa3, stronger effect = lower value 0.992 | locus YLR258W, strain gsy2, stronger effect = lower value 0.973 | locus YLR262C, strain YPT6 (second series), stronger effect = lower value 0.978 | locus YLR320W, strain mms22, stronger effect = lower value 0.952 | locus YLR342W, strain FKS1, stronger effect = lower value 0.98 | locus YLR357W, strain rsc2, stronger effect = lower value 0.938 | locus YLR370C, strain arc18, stronger effect = lower value 0.981 | locus YLR384C, strain iki3, stronger effect = lower value 0.961 | locus YML120C, strain ndi1, stronger effect = lower value 0.981 | locus YMR058W, strain fet3, stronger effect = lower value 0.984 | locus YMR125W, strain sto1, stronger effect = lower value 0.963 | locus YMR129W, stronger effect = lower value 0.973 | locus YMR205C, strain PFK2, stronger effect = lower value 0.992 | locus YMR231W, strain pep5, stronger effect = lower value 0.975 | locus YNL071W, strain lat1, stronger effect = lower value 0.965 | locus YNL209W, strain ssb2, stronger effect = lower value 0.984 | locus YNL248C, strain rpa49, stronger effect = lower value 0.95 | locus YNL322C, strain KRE1 (second series), stronger effect = lower value 0.949 | locus YNR049C, strain mso1, stronger effect = lower value 0.983 | locus YOR001W, strain rrp6, stronger effect = lower value 1 | locus YOR070C, strain gyp1, stronger effect = lower value 0.98 | locus YOR080W, strain dia2, stronger effect = lower value 0.94 | locus YOR083W, strain WHI5, stronger effect = lower value 0.928 | locus YOR106W, strain vam3, stronger effect = lower value 0.939 | locus YOR265W, strain rbl2, stronger effect = lower value 0.976 | locus YOR270C, strain vph1, stronger effect = lower value 0.936 | locus YOR290C, strain snf2, stronger effect = lower value 0.969 | locus YPL051W, strain arl3, stronger effect = lower value 0.972 | locus YPL078C, strain atp4, stronger effect = lower value 0.97 | locus YPL106C, strain sse1, stronger effect = lower value 0.949 | locus YPL240C, strain hsp82, stronger effect = lower value 0.963
